Screening results: PubChem BioAssay, National Center for Advancing Translational Sciences (NCATS)
Only some compounds are listed: those with a hit (about 7.3% of all), similar ones and a draw of the others.
Rab9 promoter act – activators of Rab9 promoter. AID 485297. Huh7 Rab9 promoter-luciferase reporter, luminescence, 24 h. Potency, µM (top dose mostly 9.22 µM), without a hit: top-dose activation, negative = inhibition, actives largely listed as activators. 2.8% of 320,000 active; also: % of control where 0% means no effect; nearly all actives have a fitted effect of over 60% in size
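Steps: seed 1500 Huh7 Rab9-luc cells per well, rest 2 h at 37 °C; add compound in DMSO; incubate 24 h; add luciferase reagent, 10 min ambient; read luminescence.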
NPC1 prom act – NPC1 promoter activation | Huh7 NPC1 promoter luciferase reporter, 24 h | Potency, µM (highest dose often 9.22 µM), for inactives: at the highest dose activation, hits mostly activators | 2.4% of 320,000 active | AID 485313; also: % of control where 0% means no effect; nearly all actives have a fitted effect of over 60% in size
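Luciferase expression driven by the NPC1 promoter was measured in stably transfected Huh7 cells after a 24 h compound incubation, using a luciferase reagent and a luminescence read.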
Luc counter – Kinase-Glo luciferase inhibition (counter-screen) | 0.28% of 200,000 active | Potency, µM (top dose mostly 38.3 µM), without a hit: at the highest dose activity change, negative = inhibition, actives largely listed as inhibitors | Q27757 | Kinase-Glo luciferase, ATP luminescence, 8 min; also: % is scaled to controls: 0 for no effect and ±100 for the full control effect; nearly all actives have a fitted effect of over 60% in size
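Recombinant Kinase-Glo luciferase, 10 uM ATP (linear range), luciferin; imidazole pH 7.2 / KCl / MgCl2 / Tween / BSA buffer; 8 min RT; luminescence.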
SMN2 splice up – SMN2 splice variant enhancement; Potency, µM (highest dose often 46.1 µM), for the others: at the top dose activity change, positive = activation, hits mostly activators; HEK293 SMN2-luciferase splicing reporter, luminescence, 30-36 h; AID 1458; 2.8% of 210,000 active; also: % of control where 0% means no effect; nearly all actives have a fitted effect of over 55% in size
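qHTS luciferase splicing reporter: luminescence rises when SMN2 exon 7 is included in transfected HEK293 cells. Compound exposure lasted 30-36 h at 37C, with 4.5 mM final sodium butyrate as control, followed by a ONE-Glo read.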
FLuc counter – firefly luciferase modulation, counter-screen for miR-21 project | P08659 | purified FLuc, Km substrates, luminescence inhibition | Potency, µM (series often up to 57.5 µM), without a hit: at the top dose activity change, negative = inhibition, usual class: inhibitors | 6.9% of 360,000 active | AID 588342;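 also: plate controls were vehicle for no effect and reference inhibitor for full effect; nearly all actives have a fitted effect of over 55% in size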
Target sequence (P08659 whole entry, looked up): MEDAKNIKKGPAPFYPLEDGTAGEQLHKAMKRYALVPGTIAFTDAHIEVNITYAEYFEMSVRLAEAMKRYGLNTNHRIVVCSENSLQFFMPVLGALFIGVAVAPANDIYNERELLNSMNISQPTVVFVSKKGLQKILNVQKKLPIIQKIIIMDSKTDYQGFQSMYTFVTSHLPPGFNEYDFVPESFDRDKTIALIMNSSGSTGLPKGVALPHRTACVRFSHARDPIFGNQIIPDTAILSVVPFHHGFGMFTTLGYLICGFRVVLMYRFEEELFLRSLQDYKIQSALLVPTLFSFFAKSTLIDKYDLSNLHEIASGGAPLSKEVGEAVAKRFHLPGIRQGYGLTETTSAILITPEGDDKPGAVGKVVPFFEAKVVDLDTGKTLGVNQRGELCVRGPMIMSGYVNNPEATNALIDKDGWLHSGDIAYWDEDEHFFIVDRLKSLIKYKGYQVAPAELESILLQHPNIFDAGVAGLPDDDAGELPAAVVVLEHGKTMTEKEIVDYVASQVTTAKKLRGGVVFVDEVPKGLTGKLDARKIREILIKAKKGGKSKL
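Purified P. pyralis luciferase (10nM final) with 10uM D-luciferin and 10uM ATP (Km levels) in 50mM Tris acetate pH 7.5, 10mM Mg acetate, 0.01% Tween-20, 0.05% BSA; qHTS 6-point titration, ~60 µM downward; luminescence read.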
ELG1 genotox – induces genotoxicity in HEK293T cells with luciferase-tagged ELG1 | 1.3% of 330,000 active | AID 504466 | HEK293T ELG1-luciferase reporter, luminescence, 16 h | Potency, µM (doses to about 46 µM), inactives show at the top dose activity change, positive = activation, hits mostly activators; also: % of control where 0% means no effect; nearly all actives have a fitted effect of over 60% in size
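Quantitative HTS format in 1536-well plates. HEK293T ELG1-luciferase reporter cells receive test compound and are incubated 16 hr at 37 °C, 5% CO2; ONE-Glo added, 30 min room temperature, then luminescence read.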
Numbers without * were called inactive; ? = inconclusive; . = no result shown; [ ] = remark or other dose. Calls follow the shape of the dose curve; as a rule, active = well fitted curve in the direction sought with a large enough effect; inconclusive = small, poorly fitted or top-dose-only effect, or another doubt; inactive = no such curve, though single readings can be large; an effect the other way counts as inactive or inconclusive. Potency is read from the fitted curve at half-maximal effect.

SMILES	Rab9 promoter act	NPC1 prom act	Luc counter	SMN2 splice up	FLuc counter	ELG1 genotox
CCOC(=O)/C(C#N)=C/c1ccc(N2CCN(C)CC2)cc1	1%	-2%	1%	5%	27µM*	-2%
COCCNC(=O)C1CC(c2ccccc2[N+](=O)[O-])=NO1 (stereo not drawn)	2%	0%	-2%	-12%	0%	3%
CCn1nc(C)c(Br)c1-c1nc(-c2cccc(C)c2)no1	27%	2.5µM*	.	.	?	0%
CCOc1ccc(NC(=O)c2ccc(NC(=O)Cc3n[nH]c(=O)c4ccccc34)cc2)cc1	-1%	2%	.	.	-17%	9.2µM*
Cc1ccccc1OCC(=O)Nc1ccc2nc(SCc3ccccc3)sc2c1	.	.	.	.	-2%	.
CS(=O)(=O)N1CCC2(CCN(C(c3ccccc3)c3ccccc3)CC2)CC1	.	.	2%	-16%	.	.
CCC(=O)N1c2ccc(S(=O)(=O)N3CCC(C)CC3)cc2CC1C (stereo not drawn)	.	.	.	-16%	-3%	.
Cc1cc(=O)n2nc(N3CCC(C(=O)Nc4ccc(C(C)C)cc4)CC3)sc2n1	.	.	.	-8%	-11%	.
COc1ccc(/C(N)=N/OC(=O)c2ccco2)cc1OC	?	?	-2%	11µM*	?	?
COc1cc(Cl)c(NS(=O)(=O)c2ccc3[nH]c(=O)ccc3c2)c(OC)c1	.	.	.	.	-3%	.
CCCCNC(=O)c1cccc(NC(=O)c2nsc3ccccc23)c1	.	.	.	.	4.8µM*	.
CC(=O)c1ccc(OCc2cc(C(=O)NC3CCCCC3)no2)cc1	4µM*	3.5µM*	.	.	?	-6%
CN(C)c1ccc(-c2nc3ccccc3c(=O)[nH]2)cc1	0.25µM*	0.35µM*	.	.	0.6µM*	0.82µM*
O=C(NC(=S)Nc1cccnc1Cl)c1ccco1	?	22%	-16%	15%	15µM*	8%
CCOc1c(Cl)cc(C(=O)N(Cc2ccc(N(C)C)cc2)Cc2ccco2)cc1Cl	.	.	.	6%	1%	.
O=C(COC(=O)COc1ccccc1Cc1ccccc1)Nc1cccnc1Cl	0%	-4%	-1%	5.6µM*	-1%	5%
COc1ccc(C2=NN(C(=O)CSc3ncccn3)C(c3cccc(OC)c3OC)C2)cc1 (stereo not drawn)	1%	1%	2%	-4%	-2%	-2%
COCc1cc(C)nc2sc(C(=O)Nc3cccc(OC)c3)c(N)c12	3.2µM*	2.2µM*	.	.	8.5µM*	?
Cc1ccnc2c1ccc1cccnc12	-19%	-17%	.	.	-12%	15%
NC(=O)c1ccccc1NC(=O)/C=C/c1c(Cl)cccc1Cl	3.2µM*	?	-22%	46%	19µM*	12%
CCc1ccc(-c2cc(C(=O)Nc3c(C)n(C)n(-c4ccccc4)c3=O)c3ccccc3n2)s1	5%	1%	-9%	-10%	12µM*	-8%
Cc1ccc(O)c(/C=N/NC(=O)c2[nH]ncc2Br)c1	?	?	?	0%[1.84 µM]	4.3µM*	16µM*
O=C(NC(=S)Nc1cccnc1Cl)c1ccc(Cl)cc1	?	?	.	.	17µM*	?
COC(=O)C(C(C)=O)C(NC(=O)OC(C)(C)C)c1ccccc1 (stereo not drawn)	.	.	0%	5%	.	.
O=C(O)c1ccc2nc(-c3ccccc3)sc2c1	-28%	-27%	-9%	0.1µM*	2.4µM*	?
SMILES	Rab9 promoter act	NPC1 prom act	Luc counter	SMN2 splice up	FLuc counter	ELG1 genotox
Cc1ccc(-c2nc(-c3cccnc3)no2)cc1	.	.	-24%	10µM*	1.5µM*	.
Cc1ccc2cccc(NC(=O)c3ccc(-c4cccc(Cl)c4Cl)o3)c2n1	.	.	.	6%	0%	.
COc1ccc(C(=O)/C=C/c2ccc(OC)c(COc3ccc(F)cc3)c2)cc1	19%	2%	.	.	5.4µM*	-3%
CCO[Si](CCCN)(OCC)OCC	.	.	.	4%	.	.
Cc1ccc(-n2cnc3cc(C(=O)NCc4ccccc4Cl)ccc32)c(C)c1	.	.	.	.	-12%	.
N/C(=N\O)c1cn([C@@H]2O[C@@H](CO)[C@H](O)[C@@H]2O)c2ncnc(NO)c12	.	.	-6%[7.66 µM]	0%[9.22 µM]	.	.
CCOC(=O)c1cc(C)n(CC2CCC(C(=O)Nc3ccc(OC)cc3)CC2)c1C (stereo not drawn)	.	.	.	.	-4%	.
CCOc1ccc(NC(=O)N2CCOc3ccccc32)cc1	.	.	.	.	1%	.
COc1ccc(NC(=O)CCn2c(-c3ccc(F)cc3)cc(C(C)=O)c2C)c(OC)c1	.	.	.	.	5%	.
Cc1ccc(-n2c(C)cc(/C=N/NC(=O)CC3(C)OCCO3)c2C)cc1	-1%	-1%	0%	-50%	24µM*	1%
CCCCc1nc2c(c3c1C[C@H](C)OC3)CN(C(=O)c1ccco1)CC2	.	.	-5%[7.66 µM]	-12%[9.22 µM]	.	.
COc1cccc(NC(=O)c2sc3nc(C)c(C(=O)Nc4ccc(C)cc4C)c(-c4ccc(C)o4)c3c2N)c1	.	.	.	-12%	0%	.
Cc1cc2ncc(-c3ccccc3)nc2cc1C	0.79µM*	1.3µM*	.	5µM*	0.6µM*	1.6µM*
CCc1ccccc1NC(=O)c1ncoc1-c1ccco1	.	.	.	.	-15%	.
COc1ccc(O)c(-c2cc(-c3ccc(F)cc3)n[nH]2)c1	?	4.5µM*	.	.	15µM*	?
O=C(CCN1C(=O)/C(=C/c2ccco2)SC1=S)Nc1ccc(C(=O)O)c(O)c1	-3%	-1%	.	.	7.6µM*	-3%
O=C(N=Nc1c(O)[nH]c2ccccc12)c1ccc(CN2CCOCC2)cc1	-7%	-1%	8%	-11%	?	-5%
COc1ccc(-n2nc(C(=O)NCCc3ccc(OC)c(OC)c3)c3c4ccccc4n(C)c3c2=O)cc1Cl	.	.	.	3%	-2%	.
O=C(CCSc1ccccc1)NCCSCc1ccco1	0%	3%	.	.	19µM*	-1%
c1ccc2nc3c(nc2c1)sc1nc2ccccc2n13	0%	-7%	-5%	36%	3%	-2%
N#Cc1cccc(NC(=O)N2CCCC3(CCN(C(=O)c4cccc(F)c4)CC3)C2)c1	.	.	-2%	-11%	.	.
COc1ccc2oc(C)c(C(=O)c3ccc(C)cc3)c2c1	4%	10%	.	.	17µM*	0%
Cc1ccccc1-c1nc(CN2CCC(C(=O)NCc3ccc(F)cc3)CC2)c(C)o1	.	.	.	-6%	-14%	.
CCOCCOC(=O)COc1ccc2c(-c3ccccc3)cc(=O)oc2c1	-2%	-1%	-4%	4%	?	1%
Brc1ccc(CSc2nnc(-c3ccco3)o2)cc1	8%	-1%	-1%	13µM*	?	18%
